Consider 17 compounds from PubChem BioAssay.

For experiment [1], the system named is XIP peptide (Xip251-270) binding. Nature of the experiment: small-molecule binders of XIP peptide, primary screen, biochemical, small-molecule microarray, fluorescence 635/667 nm, 0.1 µg/mL protein (AID 1182). The following applies: fluorescent protein binding, 635 nm, higher = more signal, called active from +8 up or from −8 down.
A further experiment has as its system XIP peptide (Xip251-270). Nature of the experiment: small-molecule binders of XIP peptide, primary screen, biochemical, small-molecule microarray, fluorescence 635/667 nm, 0.5 µg/mL protein (AID 1183). The following applies: small-molecule microarray binding, fluorescence 635 nm; higher = more signal.
Experiment [2] in a line: Plasmodium falciparum growth inhibition, primary screen, strain 3D7, DAPI fluorescence, 100 nL (AID 1184).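 Note: parasites grown inside human red blood cells in medium with human serum.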 The following applies: P. falciparum 3D7 growth, 3 d, higher = more signal.
In experiment [3] the target is Homeobox protein Hox-A13 (Mus musculus) (UniProt Q62424). Nature of the experiment: inhibitors of HoxA13-DNA binding, primary screen, biochemical, fluorescence polarization, labeled oligonucleotide (AID 1185). Conditions: 15 min, higher = more signal, called active from +8 up or from −8 down. A general note: Polarisation of emitted light reports the rotation of a fluorescent probe.
Chain of Homeobox protein Hox-A13 (Mus musculus) (Q62424 whole entry, looked up): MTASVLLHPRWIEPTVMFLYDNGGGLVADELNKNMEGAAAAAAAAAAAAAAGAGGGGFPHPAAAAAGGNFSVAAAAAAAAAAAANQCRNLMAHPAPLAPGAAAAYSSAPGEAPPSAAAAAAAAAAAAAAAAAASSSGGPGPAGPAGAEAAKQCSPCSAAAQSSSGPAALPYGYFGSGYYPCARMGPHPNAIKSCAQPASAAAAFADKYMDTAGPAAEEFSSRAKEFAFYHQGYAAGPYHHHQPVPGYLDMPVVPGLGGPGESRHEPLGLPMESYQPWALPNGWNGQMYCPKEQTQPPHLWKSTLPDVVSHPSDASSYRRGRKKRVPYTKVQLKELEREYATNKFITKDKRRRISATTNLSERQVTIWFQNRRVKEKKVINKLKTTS

The nature of experiment [4]: inhibitors of hydroxyurea-induced Chk1 phosphorylation, primary screen, imaging, HeLa, phospho-Chk1 antibody, percent positive cells (AID 1186). The following applies: hydroxyurea-induced phospho-Chk1 immunofluorescence imaging, higher = more signal.
Experiment [5] can be described thus: inhibitors of hydroxyurea-induced Chk1 phosphorylation, primary screen, imaging, HeLa, phospho-Chk1 nuclear intensity (AID 1187). The following applies: hydroxyurea-induced phospho-Chk1 immunofluorescence imaging, higher = more signal.

The source made the active and inactive calls. Unless noted, the rule behind the calls is not given here.

`COc1ccc([Si](C)(C)[C@H]2[C@H](CC(=O)N3CCC[C@H]3CO)O[C@@]3(C(=O)N(c4ccccc4)c4ccccc43)[C@@H]2C)cc1`: the composite z-score was 0.511 (inactive) in experiment [1] and 0.531 with XIP peptide (Xip251-270). Besides, the z-score in experiment [2] is -0.887; in experiment [3], -3.87 (inactive); in experiment [4], -1.18 (inactive); in experiment [5], -0.219 (inactive).
In the case of `CCCCCCC#C[Si](O[C@H](c1ccccc1)c1cn([C@H](C)c2ccccc2)nn1)(C(C)C)C(C)C`, the composite z-score in experiment [1] is -0.131 (inactive); in the experiment on XIP peptide (Xip251-270), -0.012. In addition, the z-score in experiment [2] was 0.308; in experiment [3], 0.337 (inactive); in experiment [4] it was -0.341 (inactive); in experiment [5], -0.487 (inactive).
Take `COCCOC(=O)N1C(=O)[C@@]2(c3cc(C#CCC(C(=O)OC)C(=O)OC)ccc31)[C@H](c1ccccc1OCCO)N1[C@H](c3ccccc3)[C@H](c3ccccc3)OC(=O)[C@H]1[C@@H]2C(=O)Nc1nc2ccccc2s1`: the composite z-score in experiment [1] was 0.83 (inactive); in the experiment on XIP peptide (Xip251-270), 0.862. Moreover, the z-score in experiment [2] is -1.53; in experiment [3], 3.51 (inactive); in experiment [4] it was -0.5 (inactive); in experiment [5], -0.31 (inactive).
As for `Cc1c(NC(=O)/C(C#N)=C/C=C/c2ccccc2)c(=O)n(-c2ccccc2)n1C`, the composite z-score was -0.3 (inactive) in experiment [1] and 0.559 with XIP peptide (Xip251-270). Moreover, the z-score in experiment [2] was -0.582; in experiment [3] it was -1.5 (inactive); in experiment [4], 0.062 (inactive); in experiment [5] it was 0.214 (inactive).
With `[N-]=[N+]=NCc1ccccc1C[C@]1(C(=O)NCCN2CCOCC2)N=C(c2ccc(OCCCO)cc2)O[C@H]1c1ccccc1CN=[N+]=[N-]`, the composite z-score in experiment [1] is 3.06 (inactive); in the experiment with XIP peptide (Xip251-270), 0.578. Also, the z-score in experiment [2] is -2.67; in experiment [3], -2.59 (inactive); in experiment [4], -0.26 (inactive); in experiment [5], -0.787 (inactive).
On to `COc1ccc([Si](C)(C)[C@H]2[C@H](CCO)O[C@@]3(C(=O)N(Cc4ccccc4)c4ccc(N5C(=O)COc6ccccc65)cc43)[C@@H]2C)cc1`, for which the composite z-score is 0.577 (inactive) in experiment [1] and 0.473 with XIP peptide (Xip251-270). The z-score in experiment [2] was -1.09; in experiment [3], -0.771 (inactive); in experiment [4], -0.584 (inactive); in experiment [5], -0.791 (inactive).
`O=C1NC(=O)C2C1C=CC(C(O)c1cccs1)N2Nc1ccccn1` (configuration not stated): the figures for the composite z-score (in experiment [1]; in the experiment on XIP peptide (Xip251-270)) were 1.43 (inactive) and 0.438, respectively. In addition, the z-score is 0.197 in experiment [2], -5.03 (inactive) in experiment [3], -0.0367 (inactive) in experiment [4] and -0.263 (inactive) in experiment [5].
As for `CN1C(=O)C2C=CC(C(O)C=Cc3ccc([N+](=O)[O-])cc3)N(N3CCCCC3)C2C1=O` (configuration not stated), the composite z-score in experiment [1] is 0.62 (inactive); in the experiment with XIP peptide (Xip251-270) it was 0.776. Further, the z-score in experiment [2] is 0.986; in experiment [3] it was -4.74 (inactive); in experiment [4], 0.579 (inactive); in experiment [5], -0.157 (inactive).
Consider `O=C1O[C@@H](c2ccccc2)[C@@H](c2ccccc2)N2[C@@H](c3ccccc3OCCO)[C@]3(C(=O)Nc4ccc(C#CC5(O)CCCCCC5)cc43)[C@@H](C(=O)NC[C@H](O)c3ccccc3)[C@H]12`, for which the composite z-score is 0.487 (inactive) in experiment [1] and 0.76 in the experiment with XIP peptide (Xip251-270). Moreover, the z-score in experiment [2] is -1.96; in experiment [3] it was -2.71 (inactive); in experiment [4] it was -0.213 (inactive); in experiment [5], 0.0361 (inactive).
For `C=C(C(=O)CC[C@@H](OC(C)=O)c1ccc(OCCO)cc1)C(C)C`, the composite z-score is 0.564 (inactive) in experiment [1] and 0.101 in the experiment with XIP peptide (Xip251-270). The z-score is -1.42 in experiment [2], -3.67 (inactive) in experiment [3], 0.598 (inactive) in experiment [4] and 0.147 (inactive) in experiment [5].
Turning to `C=C(C(=O)CC[C@@H](OC(=O)c1cccnc1)c1ccc(CO)o1)C(C)C`, the composite z-score is -0.239 (inactive) in experiment [1] and 0.249 with XIP peptide (Xip251-270). Also, the z-score in experiment [2] is -0.188; in experiment [3], -4.55 (inactive); in experiment [4], 0.647 (inactive); in experiment [5], 0.501 (inactive).
`COc1ccccc1CN1C(=O)c2ccccc2[C@](Cc2ccccc2I)(C(=O)NC2CC2)[C@@H]1c1ccc(CO)cc1`: the composite z-score in experiment [1] is -0.259 (inactive); in the experiment on XIP peptide (Xip251-270), 0.823. Besides, the z-score in experiment [2] was -2.22; in experiment [3], -4.79 (inactive); in experiment [4] it was -0.145 (inactive); in experiment [5] it was 0.548 (inactive).
Consider `C/C=C/[C@H](CCn1cc([C@H](O)c2ccccc2)nn1)[Si](C)(C)c1ccc(OC)cc1`, for which the composite z-score in experiment [1] is -0.0661 (inactive); in the experiment with XIP peptide (Xip251-270) it was 0.634. In addition, the z-score in experiment [2] was 1.03; in experiment [3], -5.59 (inactive); in experiment [4] it was -0.131 (inactive); in experiment [5] it was -0.28 (inactive).
`[N-]=[N+]=NCc1ccccc1C[C@]1(C(=O)NCc2ccccc2)COC(c2ccc(OCCCO)cc2)=N1`: the results for the composite z-score (in experiment [1]; with XIP peptide (Xip251-270)) were 0.395 (inactive) and 0.689, respectively. The z-score is -2.45 in experiment [2], -6.24 (inactive) in experiment [3], -0.403 (inactive) in experiment [4] and -0.737 (inactive) in experiment [5].
Turning to `O=C(NCc1ccccc1)[C@@H]1c2ccccc2C(=O)N(Cc2cc(F)cc(C(F)(F)F)c2)[C@H]1c1ccc(CO)cc1`, the composite z-score was 0.818 (inactive) in experiment [1] and 0.941 with XIP peptide (Xip251-270). Moreover, the z-score is -0.0341 in experiment [2], -2.88 (inactive) in experiment [3], -1.07 (inactive) in experiment [4] and -1.29 (inactive) in experiment [5].
For the compound `COc1ccc([Si](C)(C)[C@@H]2[C@@H](CCO)O[C@]3(C(=O)N(Cc4ccc(N5C(=O)c6cccc7cccc5c67)cc4)c4ccccc43)[C@H]2C)cc1`, the composite z-score in experiment [1] was 0.476 (inactive); with XIP peptide (Xip251-270), 0.596. Moreover, the z-score in experiment [2] is -2.68; in experiment [3] it was -0.946 (inactive); in experiment [4], -0.903 (inactive); in experiment [5] it was -0.198 (inactive).
Regarding `CN(C)CCCCCCNC(=O)[C@@H]1C[C@@H]2C(=O)NCC(=O)N2[C@@H]1c1cccc(OCCO)c1`, the composite z-score in experiment [1] is 0.096 (inactive); with XIP peptide (Xip251-270), 0.851. The z-score in experiment [2] is 0.331; in experiment [3], -2.07 (inactive); in experiment [4], 0.491 (inactive); in experiment [5], 0.797 (inactive).
